# “And” between values parts separate entries of the source, which are not always exact repeats. Equal values may be shown once. Inconclusive results are not listed. The source made the active and inactive calls. Unless noted, calls come from the whole dose curve; as a rule, active = well fitted curve in the direction sought with a large enough effect; inconclusive = small, poorly fitted or top-dose-only effect, or another doubt; inactive = no such curve, though single readings can be large; an effect the other way counts as inactive or inconclusive.
# Key:
# [1] = Drug repurposing screens with cells derived from glioblastoma tumor samples (AID 1345199); settings: GBM patient neurospheres viability, ATP luminescence, 48 h; note: nearly all actives have a fitted effect of over 40% in size; note: potency is the fitted concentration of half-maximal effect; for activity, negative = cell killing: % is set by controls: 0 for no effect and ±100 for the full control effect
# How it was run: (§1)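 Primary testing used CD133+ neurospheres from four GBM patients, seven concentrations, 48 h exposure and ATP-based viability; confirmation added three slower-growing patient lines.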
# [2] = qHTS assay to identify inhibitors of the type 1 interferon - major histocompatibility complex class I in skeletal muscle: Counter screen cell viability and HiBit confirmation (AID 1347412); settings: iHSKM muscle cells + IFN-b, HiBiT or CellTiter-Glo, 24 h; Potency: HiBiT unless noted; Viability, at 45.9 µM (top of the series); note: nearly all actives have a fitted effect of over 60% in size; note: potency is the fitted concentration of half-maximal effect
# How it was run: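 Human myoblast knock-in line, 4.0 ng/ml IFN-beta stimulation, 24 h compound treatment. Endpoints: HiBiT lytic luminescence (HLA-B level) and CellTiter Glo (ATP). Dosing 12 concentrations, 3-fold steps, 46 uM highest final.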
# [3] = biological target: Nuclear receptor subfamily 1 group I member 2 (Rattus norvegicus) (UniProt Q9R1A7); experiment: qHTS assay for small molecule activators of the rat pregnane X receptor (rPXR) signaling pathway (AID 651751; call rule not given here; note: 0% is about no effect); settings: rPXR reporter cells, luciferase (One-Glo), 24 h
# astro = control astrocytes; experiment: Drug repurposing screens with cells derived from glioblastoma tumor samples (AID 1345199); settings: viability, ATP luminescence, 48 h; series mostly up to 45.9 µM; note: nearly all actives have a fitted effect of over 40% in size; note: potency is the fitted concentration of half-maximal effect; for activity, negative = cell killing: % is set by controls: 0 for no effect and ±100 for the full control effect
# How it was run: as §1
# Tov112D = experiment: Primary qHTS to identify gynecologic anti-cancer compounds using libraries of approved drugs and bioactive compounds (AID 1345084); settings: Gynecologic cancer cell panel viability, ATPlite luminescence, 48 h; series mostly up to 57.5 µM; note: nearly all actives have a fitted effect of over 55% in size; note: potency is the fitted concentration of half-maximal effect
# How it was run: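 Measured: luminescence after ATPlite addition (15 min, RT). Exposure: 48 h, 37 C, 5% CO2.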
# [4] = qHTS assay for small molecule activators of the human pregnane X receptor (PXR) signaling pathway (AID 720659; call rule not given here; note: 0% is about no effect)
# [5] = at 45.9 µM (top of the series), tumour line B
# [6] = at 45.9 µM (top of the series), tumour line D
# [7] = at 46 µM (top of the series), tumour line A
# [8] = at 46.1 µM (top of the series), tumour line C
# Chain of Nuclear receptor subfamily 1 group I member 2 (Rattus norvegicus) (Q9R1A7 whole entry, looked up): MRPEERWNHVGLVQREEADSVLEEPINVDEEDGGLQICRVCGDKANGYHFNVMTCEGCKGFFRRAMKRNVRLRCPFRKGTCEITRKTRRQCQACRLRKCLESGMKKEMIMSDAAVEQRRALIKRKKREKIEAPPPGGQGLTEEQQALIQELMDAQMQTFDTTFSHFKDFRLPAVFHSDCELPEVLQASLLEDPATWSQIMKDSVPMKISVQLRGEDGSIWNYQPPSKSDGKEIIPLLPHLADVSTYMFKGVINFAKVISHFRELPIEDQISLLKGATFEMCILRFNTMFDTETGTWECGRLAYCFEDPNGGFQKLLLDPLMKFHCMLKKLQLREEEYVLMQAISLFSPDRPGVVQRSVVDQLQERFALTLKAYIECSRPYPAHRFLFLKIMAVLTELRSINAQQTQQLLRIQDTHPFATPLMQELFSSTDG
structure (smiles),measurement,setting,value
C[n+]1c2cc(N)ccc2cc2ccc(N)cc21 (tested in a mixture with another compound),Potency,[1]; tumour line B,11.2 µM (active)
same,Potency,[1]; tumour line D,5.01 µM (active)
CN(C)CC/C=C1\c2ccccc2Sc2ccc(Cl)cc21,Potency,[1]; tumour line D,11.2 µM (active)
CCCCC(CC)CN=C(N)NC(N)=NCCCCCCN=C(N)NC(N)=NCC(CC)CCCC (configuration not stated),Potency,[2],22.2 µM [Viability] (active)
CC(C)n1nc(-c2cc3cc(O)ccc3[nH]2)c2c(N)ncnc21,Potency,[2],3.52 µM (active)
COc1cccc2c1C(=O)c1c(O)c3c(c(O)c1C2=O)C[C@@](O)(C(=O)CO)C[C@@H]3O[C@H]1C[C@H](N)[C@H](O)[C@H](C)O1,max response,[3],0.888% (inactive) and 0.44% (inactive)
Oc1ccc(O)cc1,max response,[3],-4.09% (inactive)
CCN(CC)CCOc1ccc(C(O)(Cc2ccc(Cl)cc2)c2ccc(C)cc2)cc1 (configuration not stated),Potency,astro,22.4 µM (active)
C1CCc2nnnn2CC1,"activity, negative = cell killing",[1]; [5],-2.41% (inactive)
same,"activity, negative = cell killing",[1]; [6],-3.11% (inactive)
same,"activity, negative = cell killing",[1]; [7],-28.5% (inactive)
same,"activity, negative = cell killing",[1]; [8],-27% (inactive)
same,Potency,astro,inactive
COC(=O)[C@H]1[C@H]2C[C@H]3c4[nH]c5ccccc5c4CCN3C[C@H]2CC[C@@H]1O,"activity, negative = cell killing",[1]; [5],-4.34% (inactive)
same,"activity, negative = cell killing",[1]; [6],-13.5% (inactive)
same,"activity, negative = cell killing",[1]; [8],4.13% (inactive)
same,Potency,astro,inactive
Oc1c(I)cc(Cl)c2cccnc12,"activity, negative = cell killing",[1]; [8],-11.9% (inactive)
same,Potency,[1]; tumour line A,17.8 µM (active)
same,Potency,[1]; tumour line B,17.8 µM (active)
same,max response,[3],-1.19% (inactive)
C[C@]12CC[C@@H]3c4ccc(O)cc4CC[C@H]3[C@@H]1CC[C@@H]2O,"activity, negative = cell killing",[1]; [5],-16.2% (inactive)
same,"activity, negative = cell killing",[1]; [8],-20.5% (inactive)
same,Potency,[1]; tumour line A,31.6 µM (active)
Nc1cc(Cl)c(NC2=NCCN2)c(Cl)c1,"activity, negative = cell killing",[1]; [5],-8.4% (inactive)
same,"activity, negative = cell killing",[1]; [6],-1.45% (inactive)
same,"activity, negative = cell killing",[1]; [7],-27.8% (inactive)
same,"activity, negative = cell killing",[1]; [8],-9.7% (inactive)
same,Potency,astro,inactive
C[C@@H]1CN(CCCn2c3ccccc3c3ccccc32)C[C@H](C)N1,Potency,astro,12.6 µM (active)
CC(C)(C)CC(C)(C)c1ccc(OCCOCC[N+](C)(C)Cc2ccccc2)cc1,Potency,Tov112D,inactive
same,Potency,astro,20 µM (active)
C[N+]1(CCCCC[N+]2(C)CCCC2)CCCC1,"activity, negative = cell killing",[1]; [5],0.364% (inactive)
same,"activity, negative = cell killing",[1]; [6],-0.863% (inactive)
same,"activity, negative = cell killing",[1]; [7],-3.4% (inactive)
same,"activity, negative = cell killing",[1]; [8],-6.31% (inactive)
same,Potency,astro,inactive
CCOC(=O)COc1ccc2c(C)c(CCN(CC)CC)c(=O)oc2c1Cl,Potency,Tov112D,inactive
same,"activity, negative = cell killing",[1]; [5],-13.9% (inactive)
same,"activity, negative = cell killing",[1]; [8],-21.4% (inactive)
same,Potency,[1]; tumour line A,11.2 µM (active)
same,Potency,astro,inactive
N[C@@H](Cc1cnc[nH]1)C(=O)O,"activity, negative = cell killing",[1]; [5],-11.3% (inactive)
same,"activity, negative = cell killing",[1]; [6],-9.45% (inactive)
same,"activity, negative = cell killing",[1]; [8],-12.5% (inactive)
same,Potency,astro,inactive
COc1cccc2c1C(=O)c1c(O)c3c(c(O)c1C2=O)C[C@@](O)(C(C)=O)C[C@@H]3O[C@H]1C[C@H](N)[C@H](O)[C@H](C)O1,Potency,Tov112D,0.398 µM (active)
same,Potency,astro,1.12 µM (active)
same,Potency,[2],0.442 µM (active)
same,max response,[3],-12.1% (inactive)
same,outcome,[4],inactive
N[C@H](CO)C(=O)O,"activity, negative = cell killing",[1]; [5],4.31% (inactive)
same,"activity, negative = cell killing",[1]; [6],-24.3% (inactive)
same,"activity, negative = cell killing",[1]; [8],2.37% (inactive)
same,Potency,astro,inactive
COc1cc(C=C2CCC/C(=C\c3ccc(O)c(OC)c3)C2=O)ccc1O,Potency,astro,20 µM (active)
same,Potency,[2],inactive
COc1cc(NS(C)(=O)=O)ccc1Nc1c2ccccc2nc2ccccc12,Potency,astro,11.2 µM (active)
CCCn1c(=O)[nH]c(=O)c2[nH]cnc21,"activity, negative = cell killing",[1]; [5],-19.3% (inactive)
same,"activity, negative = cell killing",[1]; [6],9.35% (inactive)
same,"activity, negative = cell killing",[1]; [7],-17.3% (inactive)
same,"activity, negative = cell killing",[1]; [8],-18.8% (inactive)
same,Potency,astro,inactive
O=C(N/N=C/c1ccccc1O)c1ccncc1,"activity, negative = cell killing",[1]; [6],0.44% (inactive)
same,Potency,[1]; tumour line B,17.8 µM (active)
same,Potency,astro,inactive
CC(C)C[C@H]1C(=O)N2CCC[C@H]2[C@]2(O)O[C@](NC(=O)[C@@H]3C=C4c5cccc6[nH]c(Br)c(c56)C[C@H]4N(C)C3)(C(C)C)C(=O)N12,"activity, negative = cell killing",[1]; [5],-7.46% (inactive)
same,"activity, negative = cell killing",[1]; [8],12.4% (inactive)
same,Potency,[1]; tumour line A,2.24 µM (active)
same,Potency,astro,inactive
COC1=CC(=O)C[C@@H](C)[C@]12Oc1c(Cl)c(OC)cc(OC)c1C2=O,"activity, negative = cell killing",[1]; [5],-17.6% (inactive)
same,"activity, negative = cell killing",[1]; [6],-7.65% (inactive)
same,"activity, negative = cell killing",[1]; [8],-2.75% (inactive)
O=C(O)c1cc2cc(Cc3cccnc3)ccc2o1,"activity, negative = cell killing",[1]; [5],-16.4% (inactive)
same,"activity, negative = cell killing",[1]; [6],-17.6% (inactive)
same,Potency,astro,inactive
CC[C@H](C)C(=O)O[C@H]1CCC=C2C=C[C@H](C)[C@H](CC[C@@H]3C[C@@H](O)CC(=O)O3)[C@H]21,Potency,astro,2 µM (active)
O=C1CCC(c2ccc(-n3ccnc3)cc2)=NN1,"activity, negative = cell killing",[1]; [5],-6.09% (inactive)
same,"activity, negative = cell killing",[1]; [6],-6.36% (inactive)
same,"activity, negative = cell killing",[1]; [8],-27.3% (inactive)
same,Potency,astro,inactive
Cc1cc(N)c2cc(NC(=O)Nc3ccc4nc(C)cc(N)c4c3)ccc2n1,Potency,Tov112D,inactive
same,Potency,astro,35.5 µM (active)
CC(C)COC(=O)OCN1C(=O)CN(CCN2CC(=O)N(COC(=O)OCC(C)C)C(=O)C2)CC1=O,"activity, negative = cell killing",[1]; [5],-7.7% (inactive)
same,"activity, negative = cell killing",[1]; [6],-16.2% (inactive)
same,"activity, negative = cell killing",[1]; [7],-10.8% (inactive)
same,"activity, negative = cell killing",[1]; [8],-11% (inactive)
same,Potency,astro,inactive
CCCC1O[C@@H]2C[C@H]3[C@@H]4CCC5=CC(=O)C=C[C@]5(C)[C@H]4[C@@H](O)C[C@]3(C)[C@]2(C(=O)CO)O1 (some centres not stated),"activity, negative = cell killing",[1]; [5],-17.2% (inactive)
same,"activity, negative = cell killing",[1]; [6],-5.46% (inactive)
same,"activity, negative = cell killing",[1]; [8],-20.2% (inactive)
same,Potency,astro,inactive
CN(C)/N=N/c1nc[nH]c1C(N)=O,"activity, negative = cell killing",[1]; [5],-24.8% (inactive)
same,"activity, negative = cell killing",[1]; [6],-1.38% (inactive)
same,"activity, negative = cell killing",[1]; [7],-11.7% (inactive)
same,"activity, negative = cell killing",[1]; [8],-12% (inactive)
same,Potency,astro,inactive
same,max response,[3],-2.27% (inactive)
same,outcome,[4],inactive
CC(=O)Oc1ccc(C(c2ccc(OC(C)=O)cc2)c2ccccn2)cc1,"activity, negative = cell killing",[1]; [5],-5.88% (inactive)
same,"activity, negative = cell killing",[1]; [6],-3.54% (inactive)
same,"activity, negative = cell killing",[1]; [7],-29.3% (inactive)
same,max response,[3],-3.28% (inactive)
Cc1c(N(C)CS(=O)(=O)O)c(=O)n(-c2ccccc2)n1C,"activity, negative = cell killing","[1]; at 20 µM (top of the series), tumour line C",-2.96% (inactive)
same,"activity, negative = cell killing","[1]; at 21.2 µM (top of the series), tumour line B",-9.28% (inactive)
same,"activity, negative = cell killing","[1]; at 21.2 µM (top of the series), tumour line D",-9.47% (inactive)
same,"activity, negative = cell killing","[1]; at 21.3 µM (top of the series), tumour line A",-23.9% (inactive)
same,Potency,astro,inactive
CNCC[C@@H](Oc1ccccc1C)c1ccccc1,Potency,Tov112D,inactive
same,Potency,astro,inactive
CCC(NC(C)C)C(O)c1ccc(O)c(O)c1 (configuration not stated),"activity, negative = cell killing",[1]; [5],-1.77% (inactive)
same,"activity, negative = cell killing",[1]; [6],12.5% (inactive)
same,"activity, negative = cell killing",[1]; [7],-20.2% (inactive)
same,"activity, negative = cell killing",[1]; [8],-19.2% (inactive)
same,Potency,astro,inactive
CC(=O)O[C@H]1C[C@@H]2CC[C@@H]3[C@H](CC[C@@]4(C)[C@H]3C[C@H]([N+]3(C)CCCCC3)[C@@H]4OC(C)=O)[C@@]2(C)C[C@@H]1[N+]1(C)CCCCC1,"activity, negative = cell killing",[1]; [5],7.88% (inactive)
same,"activity, negative = cell killing",[1]; [6],-21.6% (inactive)
same,"activity, negative = cell killing",[1]; [7],-27.9% (inactive)
same,"activity, negative = cell killing",[1]; [8],-11.1% (inactive)
same,Potency,astro,inactive
C[C@@H]1C(=O)NC2=Nc3cccc(Cl)c3CN21,"activity, negative = cell killing",[1]; [5],-5.98% (inactive)
same,"activity, negative = cell killing",[1]; [6],-24.2% (inactive)
same,"activity, negative = cell killing",[1]; [8],-18.1% (inactive)
same,Potency,astro,inactive
C=C(CC)C(=O)c1ccc(OCC(=O)O)c(Cl)c1Cl,"activity, negative = cell killing",[1]; [8],1.71% (inactive)
same,max response,[3],-15% (inactive)
same,outcome,[4],inactive
CC1(C)CCC(NC(=O)[C@@H](N)CCC(=O)O)CC1,"activity, negative = cell killing",[1]; [5],-9.8% (inactive)
same,"activity, negative = cell killing",[1]; [6],-20.2% (inactive)
same,"activity, negative = cell killing",[1]; [7],-26.1% (inactive)
same,"activity, negative = cell killing",[1]; [8],-24.2% (inactive)
same,Potency,astro,inactive
CNCCC=C1c2ccccc2CCc2ccccc21,"activity, negative = cell killing",[1]; [8],-6.98% (inactive)
same,Potency,[1]; tumour line A,6.31 µM (active)
same,Potency,[1]; tumour line B,22.4 µM (active)
same,Potency,astro,11.2 µM (active)
Oc1ccc(Cl)cc1Sc1cc(Cl)ccc1O,Potency,astro,7.94 µM (active)

# — PubChem BioAssay (NCATS)
